Reference: PubChem BioAssay (NCATS)
Inconclusive results are not listed. Activity calls are given as the source filed them. The call rests on the fitted dose curve; in most records, active means well fitted curve in the direction sought with a large enough effect; inconclusive means small, poorly fitted or top-dose-only effect, or another doubt; inactive means no such curve, though single readings can be large; an effect the other way counts as inactive or inconclusive.

Tests used:
[1] = qHTS to identify inhibitors of the type 1 interferon - major histocompatibility complex class I in skeletal muscle: primary screen against the NCATS Pharmaceutical Collection (AID 1347407); conditions: human skeletal muscle cells, IFN-b-induced MHC-I HiBiT luminescence, 24 h; series mostly up to 45.9 µM;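 further: luminescence of HiBiT knocked into endogenous HLA-B as interferon-induced MHC class I level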
Method in brief: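 Immortalized human myoblasts (C25cl48) with HiBiT knocked into endogenous HLA-B*08:01 were stimulated with 4 ng/ml IFN-beta and treated with compounds (8-point, 1:5, top 46 uM final) for 24 h at 37 C; HiBiT lytic luminescence read.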

[2] = target: Protein phosphatase 1D (Homo sapiens) (UniProt O15297); test: RapidFire Mass Spectrometry qHTS Assay for Modulators of WT P53-Induced Phosphatase 1 (WIP1) (AID 1347424); conditions: WIP1 dephosphorylation of phosphopeptide, RapidFire MS; series mostly up to 63 µM;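 further: amount of dephosphorylated VEPPL-S-QETFS peptide product formed by WIP1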
Chain of Protein phosphatase 1D (Homo sapiens) (O15297 whole entry, looked up): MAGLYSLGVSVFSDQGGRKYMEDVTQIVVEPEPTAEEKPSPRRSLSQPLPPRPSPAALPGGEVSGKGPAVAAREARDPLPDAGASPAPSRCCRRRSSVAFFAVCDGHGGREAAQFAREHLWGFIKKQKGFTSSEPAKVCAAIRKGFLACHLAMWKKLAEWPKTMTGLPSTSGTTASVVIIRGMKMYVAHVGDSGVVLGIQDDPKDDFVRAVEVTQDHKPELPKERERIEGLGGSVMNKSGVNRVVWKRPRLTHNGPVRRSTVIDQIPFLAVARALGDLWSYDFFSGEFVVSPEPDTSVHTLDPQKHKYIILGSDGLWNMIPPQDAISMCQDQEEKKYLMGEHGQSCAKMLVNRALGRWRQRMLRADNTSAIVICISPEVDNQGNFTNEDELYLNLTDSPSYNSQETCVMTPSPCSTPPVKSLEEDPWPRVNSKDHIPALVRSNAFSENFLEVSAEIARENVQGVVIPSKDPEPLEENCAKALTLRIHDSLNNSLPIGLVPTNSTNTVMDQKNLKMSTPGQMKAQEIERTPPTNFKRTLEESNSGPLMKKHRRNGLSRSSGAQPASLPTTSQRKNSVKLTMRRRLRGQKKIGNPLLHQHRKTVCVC
Method in brief: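 Mass-spectrometric measurement of dephosphorylated peptide after a 5 min room-temperature reaction of 10 nM WIP1 with 2 uM phosphopeptide, following 1 h compound preincubation in 30 mM MgCl2 buffer.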

[3] = target: Protein phosphatase 1D (Homo sapiens) (UniProt O15297); test: Rhodamine-PBP qHTS Assay for Modulators of WT P53-Induced Phosphatase 1 (WIP1) (AID 1347425); conditions: recombinant WIP1, Rhodamine-PBP phosphate fluorescence, real-time; series mostly up to 57.5 µM
Method in brief: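 The read-out is the change in Rhodamine-PBP fluorescence (f1 - f0, ex 525/em 598 nm) as Pi is released, read each minute for 11 min. Final reaction: 5 nM WIP1, 10 uM phosphopeptide VEPPL-pS-QETFS, 10 uM Rh-PBP, 50 mM Tris-HCl pH 7.5, 30 mM MgCl2. Compound was preincubated with enzyme for 1 hour at room temperature.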

[4] = Primary qHTS for inhibitors of La Crosse Virus (LACV) - induced cell death in SH-SY5Y cells (AID 1508616); conditions: SH-SY5Y LACV cytopathicity rescue, ATP luminescence, 6 d; series mostly up to 4.29 µM;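 further: top concentration of the series differs between compounds; higher means more rescue of cells from virus-induced death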
Method in brief: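 Screening measures cell viability in LACV-infected SH-SY5Y cultures. Compound was added before virus (0.01 MOI), and ATP was detected by luminescence 6 days later.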

[5] = target: Calcium and integrin-binding protein 1 (Homo sapiens) (UniProt Q99828); test: Primary qHTS for Identification of Calcium Integrin Binding Protein 1 (CIB1) Competitor (AID 1508620); conditions: CIB1-GST / FITC-alphaIIb peptide fluorescence polarization; series mostly up to 114 µM;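 further: GST tagged CIB1 binding a fluorescein labelled alphaIIb integrin peptide tracer; top concentration of the series differs between compounds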
Chain of Calcium and integrin-binding protein 1 (Homo sapiens) (Q99828 whole entry, looked up): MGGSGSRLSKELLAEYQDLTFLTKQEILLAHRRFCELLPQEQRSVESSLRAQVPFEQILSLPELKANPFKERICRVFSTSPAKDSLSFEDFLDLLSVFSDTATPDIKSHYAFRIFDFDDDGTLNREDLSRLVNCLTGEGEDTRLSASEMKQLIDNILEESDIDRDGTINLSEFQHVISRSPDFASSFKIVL
Method in brief: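 Fluorescence polarization competition: CIB1-GST (1 uM final) preincubated with compound 15 min at room temperature, then FITC-labeled alphaIIb peptide (100 nM final) added for another 15 min. Polarization read at Ex 480/Em 540.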

Measured: outcome

Cc1cccc(C(=O)O)c1O
inactive: [1] | [2] | [3] | [4] | [5]

C[N+](C)(C)CC(O)CC(=O)[O-] (stereo not given)
inactive: [1] | [2] | [3] | [4] | [5]

CC(CSC(=O)c1ccccc1)C(=O)N1C[C@@H](Sc2ccccc2)C[C@H]1C(=O)O (stereo not given in full)
inactive: [1] | [2] | [3] | [4] | [5]

C[C@@H](c1ncncc1F)C(O)(Cn1cncn1)c1ccc(F)cc1F (stereo not given in full)
inactive: [1] | [2] | [3] | [4] | [5]

O=C1C(c2[nH]c3ccccc3c2O)=Nc2ccccc21
inactive: [1] | [2] | [3] | [4] | [5]

CCOc1ccc(C(=O)OCCN(CC)CC)cc1
inactive: [1] | [2] | [3] | [4] | [5]

O[C@@H]1CO[C@H]2[C@@H]1OC[C@@H]2O
inactive: [1] | [2] | [3] | [4] | [5]

Cc1c(I)c(=O)n(-c2ccccc2)n1C
inactive: [1] | [2] | [3] | [4] | [5]

CC(=O)NCc1c(I)c(NC(C)=O)c(I)c(C(=O)O)c1I
inactive: [1] | [2] | [3] | [4] | [5]

FC(F)(F)C(Cl)Br (stereo not given)
inactive: [1] | [2] | [3] | [4] | [5]

CCc1cccc(CC)c1NC(=O)CN(CC(=O)O)CC(=O)O
inactive: [1] | [2] | [3] | [4] | [5]

Cc1cc(-n2nc3ccc(Cl)cc3n2)c(O)c(C(C)(C)C)c1
inactive: [1] | [2] | [3] | [4] | [5]

CC(N)CCCC(C)(C)O (stereo not given)
inactive: [1] | [2] | [3] | [4] | [5]
